Measurements: PubChem BioAssay (NCI)
Compounds without any hit were thinned out: in the full panel of roughly 83,000, 20% have a hit.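 Single-dose data. Exposure time 48 hours. Values below 10 considered active.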 Active and inactive are the calls of the source.

Experiments:
Experiment in all cases: NCI-60 one-dose screen, 48 h (100 = growth as untreated, 0 = no growth, -100 = all killed)
Conditions in all cases: 10 µM unless noted
[1] = tested on: NCI-H23 lung
[2] = tested on: NCI-H226 lung
[3] = tested on: NCI-H322M lung
[4] = tested on: HOP-62 NSCLC
[5] = tested on: NCI-H460 lung
[6] = tested on: HOP-92 NSCLC
[7] = tested on: NCI-H522 lung
[8] = tested on: A549/ATCC NSCLC
[9] = tested on: 786-0 renal
[10] = tested on: COLO 205 colon

Measured: growth

CN(C)c1ccc2nc3ccc(=[N+](C)C)cc-3oc2c1
inactive: [2] 33.2% | [5] 35.3% | [6] 55.9% | [8] 30.7% | [9] 66.1%
active: [1] 9.83% | [3] 9.08% | [4] 7.12% | [7] -37.4% | [10] -10.3%

COCC(N)=O
inactive: [1] 103% | [2] 99% | [3] 100% | [4] 95% | [5] 108% | [6] 94.5% | [7] 100% | [8] 104% | [9] 92% | [10] 111%

CCCCOC(=O)c1ccc(NC(=O)CCl)cc1
inactive: [1] 10.4% | [2] 71% | [3] 93.7% | [4] 102% | [5] 35.8% | [6] 27% | [8] 69.4% | [9] 70.2% | [10] 68.8%
active: [7] -77.7%

Nc1ccn(C2OC(CO)C(O)C2F)c(=O)n1 (stereo not given)
inactive: [1] 83.7% | [2] 101% | [3] 107% | [4] 63.5% | [5] 70.1% | [6] 78.3% | [7] 51.4% | [8] 68% | [9] 79.9% | [10] 65.1%

CC(=O)NCNC(C)=O
inactive: [1] 113% | [2] 99.8% | [3] 110% | [4] 108% | [5] 113% | [6] 150% | [7] 119% | [8] 96.7% | [9] 109% | [10] 118%

CCC(=O)Oc1c(C)cc(O)c2ccccc12
inactive: [1] 83.5% | [2] 86.8% | [3] 87.4% | [4] 79.5% | [5] 95.6% | [6] 79.5% | [7] 84.5% | [8] 93.4% | [9] 84.7% | [10] 110%

CN(C)Cc1ccccn1
inactive: [1] 101% | [2] 108% | [3] 96.3% | [4] 104% | [5] 109% | [6] 114% | [7] 91.9% | [8] 93.1% | [9] 97% | [10] 117%

CCOc1ccc2c(c1)c(C)cc(C)[n+]2CC
inactive: [1] 43.5% | [2] 82.8% | [3] 83.2% | [4] 80.7% | [5] 109% | [6] 54.2% | [7] 46.1% | [8] 45.4% | [9] 79.4% | [10] 65.5%

Cc1ccc(OC(=O)c2ccccc2)cc1
inactive: [1] 114% | [2] 100% | [3] 123% | [4] 97.7% | [5] 106% | [6] 130% | [7] 91.8% | [8] 98.7% | [9] 112% | [10] 96.1%

O=C1C=C[C@H](O)[C@@]2(CO)O[C@@H]12
inactive: [1] 93.1% | [2] 71.3% | [3] 114% | [4] 126% | [5] 121% | [6] 64.6% | [8] 144% | [9] 102%
active: [7] -60.6% | [10] 3.59%

CCCNS(=O)(=O)c1ccc(Cl)cc1
inactive: [1] 104% | [2] 113% | [3] 93.6% | [4] 86.6% | [5] 103% | [6] 104% | [7] 96.6% | [8] 94.5% | [9] 97.6% | [10] 102%

C=CC1=NC(C)(C)CC(C)O1 (stereo not given)
inactive: [1] 114% | [2] 111% | [3] 108% | [4] 110% | [5] 104% | [6] 105% | [7] 97.5% | [8] 104% | [9] 103% | [10] 116%

Cc1ccc(S(=O)(=O)Oc2ccc3sc4c(CO)ccc(NCCN(C)C)c4c(=O)c3c2)cc1
active: [1] -79.5% [100 µM] | [2] -42.2% [100 µM] | [3] -98.2% [100 µM] | [4] -68.3% [100 µM] | [5] -83% [100 µM] | [6] -80.1% [100 µM] | [7] -74.4% [100 µM] | [8] -70.9% [100 µM] | [9] -73.4% [100 µM] | [10] -87.6% [100 µM]

Nc1ncnc2c1ncn2C1OC(CO)C2OC21 (stereo not given)
inactive: [1] 107% | [2] 93.8% | [3] 118% | [4] 96.6% | [5] 109% | [6] 102% | [7] 94.6% | [8] 102% | [9] 108% | [10] 107%

C=C(C)COc1ccc(C(C)(C)C)cc1
inactive: [1] 108% | [2] 95.8% | [3] 102% | [4] 91.2% | [5] 104% | [6] 99.3% | [7] 90.8% | [8] 91.2% | [9] 101% | [10] 104%
